This passage reports AC50 and outcome results from PubChem BioAssay (EPA / NIEHS).

SMILES strings stand for the structures. Results filed as inconclusive are left out. The source made the active and inactive calls. The calls were made as follows: active = hit-call score of the fitted dose curve at least 0.9, where 1 is the maximum; inconclusive = response in the unintended direction; inactive = score below 0.9.

As a reminder, the AC50 is the concentration at which the activity in the assay is half-maximal.

The nature of test [1]: ACEA_AR_agonist_AUC_viability: ACEA Biosciences xCELLigence Real-Time Cell Analysis on Androgen Receptor Agonism for Viability (AID 2283775).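 As to AC50: viability read 80 hours after compound addition.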 The method in brief: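 Real-time impedance tracking of 22Rv1 growth, readings every 5 min for 5 h then hourly; area-under-curve viability endpoint at 80 hours, relative to DMSO. Compounds at eight concentrations, 1:4 steps, top 100 uM, n = 2.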

Test [2] can be described thus: ACEA_AR_antagonist_AUC_viability: ACEA Biosciences xCELLigence Real-Time Cell Analysis on Androgen Receptor Antagonism for Viability (AID 2283776).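 Also: 22Rv1 human prostate cancer cells growing on impedance electrode plates; hits lower the growth signal relative to DMSO meaning cytotoxicity.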 In outline:
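Real-time electrical impedance tracks 22Rv1 proliferation after continuous compound exposure (top 100 uM final, 1:4 steps, 8 concentrations). The 80 h area-under-curve serves as the cytotoxicity readout relative to DMSO.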

Test [3] addresses Luciferin 4-monooxygenase (Photinus pyralis) (UniProt P08659). The test can be described thus: CCTE_Simmons_QuantiLum_inhib_2: CCTE's Firefly Luciferase Inhibition Assay, Simmons Lab (AID 2283767). In outline:
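Luminescence loss relative to DMSO vehicle defines inhibition; detection reagent containing 150 uM D-luciferin and 147 uM dATP (final, pH 7.8) is injected immediately before each read. Enzyme is preincubated with an 8-point titration (5 nM–87.5 uM final) for 30 min at 37C.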

The target of test [4] is AR (gene 367) (UniProt P10275). Put plainly: ACEA_AR_agonist_80hr: ACEA Biosciences xCELLigence Real-Time Cell Analysis on Androgen Receptor Agonism for Proliferation (AID 2283783).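 Also: hits increase impedance growth signal above DMSO baseline.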 In outline:
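22Rv1 human prostate cancer cells were seeded after preconditioning in assay medium and monitored overnight, then dosed in an eight-point 1:4 dilution series from 100 uM (≤0.5% DMSO). Impedance-based growth was read at 80 h, gain-of-signal versus DMSO.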

Test [5] addresses AR (gene 367) (UniProt P10275). Put plainly: ACEA_AR_antagonist_80hr: ACEA Biosciences xCELLigence Real-Time Cell Analysis on Androgen Receptor Antagonism for Proliferation (AID 2283787).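 Also: hits lower the impedance growth signal relative to DMSO.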 In outline:
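Impedance readout (RT-CES), 80 h post-dose; loss-of-signal vs DMSO baseline. 22Rv1 cells in assay medium. Compounds: 8-pt 1:4 series, max 100 uM final, up to 0.5% DMSO; n = 2.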

Chain of AR (gene 367) (P10275 whole entry, looked up): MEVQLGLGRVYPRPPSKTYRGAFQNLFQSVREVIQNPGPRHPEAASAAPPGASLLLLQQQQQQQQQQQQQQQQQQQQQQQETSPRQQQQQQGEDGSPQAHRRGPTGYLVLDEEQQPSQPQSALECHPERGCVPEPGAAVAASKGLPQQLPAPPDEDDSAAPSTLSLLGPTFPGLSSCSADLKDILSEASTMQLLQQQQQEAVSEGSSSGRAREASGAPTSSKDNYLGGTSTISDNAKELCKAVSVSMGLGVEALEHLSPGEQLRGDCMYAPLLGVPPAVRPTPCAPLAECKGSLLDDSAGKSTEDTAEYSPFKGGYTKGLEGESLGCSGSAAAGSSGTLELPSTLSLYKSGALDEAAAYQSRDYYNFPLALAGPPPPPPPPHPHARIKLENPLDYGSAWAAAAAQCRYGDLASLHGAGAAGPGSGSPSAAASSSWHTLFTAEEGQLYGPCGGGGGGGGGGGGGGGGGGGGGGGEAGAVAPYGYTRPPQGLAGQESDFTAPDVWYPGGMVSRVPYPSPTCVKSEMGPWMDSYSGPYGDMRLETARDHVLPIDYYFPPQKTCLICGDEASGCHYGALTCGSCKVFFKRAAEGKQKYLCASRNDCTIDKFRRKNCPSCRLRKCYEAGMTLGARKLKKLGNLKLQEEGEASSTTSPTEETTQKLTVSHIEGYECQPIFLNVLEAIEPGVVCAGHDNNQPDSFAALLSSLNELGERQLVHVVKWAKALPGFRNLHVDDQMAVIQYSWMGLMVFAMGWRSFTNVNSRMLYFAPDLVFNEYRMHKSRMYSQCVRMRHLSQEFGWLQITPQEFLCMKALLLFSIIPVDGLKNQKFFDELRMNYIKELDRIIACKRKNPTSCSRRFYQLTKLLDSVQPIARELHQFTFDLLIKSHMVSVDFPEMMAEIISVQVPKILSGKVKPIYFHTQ
Chain of Luciferin 4-monooxygenase (Photinus pyralis) (P08659 whole entry, looked up): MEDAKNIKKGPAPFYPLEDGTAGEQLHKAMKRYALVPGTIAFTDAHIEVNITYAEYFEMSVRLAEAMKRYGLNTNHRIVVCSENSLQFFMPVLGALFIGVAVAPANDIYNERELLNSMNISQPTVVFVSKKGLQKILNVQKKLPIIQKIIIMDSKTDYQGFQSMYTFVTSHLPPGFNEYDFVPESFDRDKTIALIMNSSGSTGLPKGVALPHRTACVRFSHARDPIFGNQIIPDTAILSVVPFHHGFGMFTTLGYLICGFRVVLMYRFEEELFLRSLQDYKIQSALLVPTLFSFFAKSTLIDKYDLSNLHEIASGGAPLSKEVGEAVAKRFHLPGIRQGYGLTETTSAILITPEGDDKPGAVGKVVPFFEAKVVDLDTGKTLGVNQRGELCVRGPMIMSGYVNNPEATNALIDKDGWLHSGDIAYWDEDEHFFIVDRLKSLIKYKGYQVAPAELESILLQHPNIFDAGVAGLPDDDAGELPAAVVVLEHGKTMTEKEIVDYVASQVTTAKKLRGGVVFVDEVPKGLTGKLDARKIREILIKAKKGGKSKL

As for `COc1cccc2c1C(=O)c1c(O)c3c(c(O)c1C2=O)C[C@@](O)(C(=O)CO)C[C@@H]3O[C@H]1C[C@H](N)[C@H](O)[C@H](C)O1`, the AC50 in test [1] is 0.0985 µM (active); in test [2], 0.0588 µM (active).

For `CNCc1cc(F)ccc1Oc1ccc(Cl)c(Cl)c1`, the AC50 in test [1] is 75.9 µM (active); in test [2], 67.4 µM (active).

As to `CCOC(=O)C(C)(C)Oc1ccc(Cl)cc1`, the result in test [1] and in test [2] was inactive.

In the case of `Cc1nc(C)nc(N2C[C@@H](C)N(c3ccnc([C@@H](C)O)n3)[C@@H](C)C2)n1`, the outcome in test [1] and in test [2] was inactive.

In the case of `CCCCCCCCCCCC(=O)OC`, the result in test [1] and in test [2] was inactive.

For `CC(=O)C(C)=CC1C(C)=CCCC1(C)C` (stereo not given), the call in test [1] was inactive. Moreover, the AC50 in test [2] was 9.92 µM (active).

Consider `O=C(N[C@@H](Cc1ccccc1)[C@@H](O)C(=O)N1C[C@@H](O)[C@@H](O)C1)c1cc2cc(Cl)ccc2[nH]1`, for which the concentration at half-maximal activity (AC50) in test [1] is 69.6 µM (active); in test [2], 30.9 µM (active).

Regarding `CCCCCCCCCCCCCCCCCC(=O)O`, the result in test [1] was inactive. The AC50 in test [2] is 25 µM (active).

Regarding `Cc1ccc(C(C)C)c(O)c1`, the compound was classed as inactive in test [1] and in test [2].

On to `c1cc(-c2ccncc2)ccn1`, for which the compound was called inactive in test [1] and in test [2].

As to `Cc1cccc(C)c1O`, the call in test [3], in test [2] and in test [4] was inactive.

As for `CC(=O)OC/C=C(\C)CCC=C(C)C`, the call in test [1] and in test [2] was inactive.

Take `CC(CO)OC(C)CO` (stereo not given) (tested in a mixture with another compound): in test [1], the compound was classed as inactive.

As for `Nc1ccc2c(c1)C(=O)c1ccccc1C2=O`, the outcome in test [1] was inactive. Further, in test [2], the AC50 was 14.1 µM (active).

Consider `NCCO`, for which the compound was called inactive in test [1] and in test [2].

On to `Cc1ccc2ncccc2c1`, for which the compound was called inactive in test [1] and in test [2].

Regarding `C1CCC(SSC2CCCCC2)CC1`, the AC50 in test [1] was 77.7 µM (active); in test [2], 78.3 µM (active).

Consider `Oc1ccc2c(c1)OC[C@@H](N1CCC(O)(c3ccc(F)cc3)CC1)[C@H]2O`, for which the call in test [1] and in test [2] was inactive.

For `O=C(O)Cc1ccccc1Nc1c(Cl)cccc1Cl`, the AC50 in test [1] is 42.1 µM (active); in test [2], 50 µM (active); in test [5], 70.9 µM (active).

With `CC(=O)OCCOCCOCCOC(C)=O`, the compound was classed as inactive in test [2].

On to `COc1cc(C=O)ccc1O`, for which the compound was classed as inactive in test [4].

As for `CC1(C)CC(N=C=O)CC(C)(CN=C=O)C1` (stereo not given), the AC50 in test [1] was 25.5 µM (active). For the same compound, in test [2], the compound was classed as inactive.

As for `CCc1c(C(=O)NN2CCCCC2)nn(-c2ccc(Cl)cc2Cl)c1-c1ccc(Br)cc1`, the AC50 was 12.7 µM (active) in test [1] and 10.8 µM (active) in test [2].

For `CCCCCC(=O)O`, the compound was classed as inactive in test [1], in test [2] and in test [5].

In the case of `CC(=O)Oc1ccccc1C(=O)O`, the result in test [1], in test [2] and in test [5] was inactive.

As for `C=CCOC(=O)c1ccccc1C(=O)OCC=C`, the compound was classed as inactive in test [2].

Regarding `CCCCCCC(=O)OCC`, in test [1], the AC50 is 87.7 µM (active). Moreover, in test [2], the result was inactive.

Take `COc1cc(-c2nc(NC(=O)c3cc4cc(C)cc(C)c4n3CC(=O)O)sc2CCC2CCCCC2)c(OC)cc1Cl`: the figures for the AC50 in test [1], in test [2] and in test [5] were 9.71 µM (active), 9.23 µM (active) and 11.6 µM (active), respectively.

In the case of `Cc1cccc([N+](=O)[O-])c1C`, the compound was classed as inactive in test [1], in test [2] and in test [5].

With `CC(C)c1ccc(C(=O)N=C(N)N)cc1S(C)(=O)=O`, the compound was called inactive in test [1] and in test [2].

For the compound `CCCCCCCCCCO`, the call in test [2] was inactive.

On to `Cc1ccc(C)c(C)c1`, for which the outcome in test [1], in test [2] and in test [5] was inactive.

On to `Cc1nc(-c2ccc3c(c2)CCN(CCC2CCC(NC(=O)/C=C/c4ccc(F)cc4)CC2)CC3)no1` (stereo not given), for which the outcome in test [1] was inactive. Besides, the AC50 in test [2] was 16.8 µM (active); in test [5], 23.2 µM (active).

Take `O=c1[nH]cc(F)c(=O)[nH]1`: the AC50 was 2.42 µM (active) in test [1] and 1.76 µM (active) in test [2].

Turning to `CCCCCCOCCO`, the compound was called inactive in test [2].

For the compound `Cc1cccc(Nc2cc(Cl)nc(SCC(=O)O)n2)c1C`, the compound was classed as inactive in test [1], in test [2] and in test [5].

On to `COc1ccc(S(=O)(=O)N2C(=O)[C@@](c3ccccc3OC)(N3C[C@H](O)C[C@H]3C(=O)N(C)C)c3cc(Cl)ccc32)c(OC)c1`, for which the AC50 was 20.3 µM (active) in test [1], 20.5 µM (active) in test [2] and 24 µM (active) in test [5].

Regarding `CCCCCCCCCCC`, the result in test [1] and in test [5] was inactive.

On to `COCCOC[C@H](CC1(C(=O)NC2CCC(C(=O)O)CC2)CCCC1)C(=O)Oc1ccc2c(c1)CCC2` (stereo not given in full), for which the outcome in test [1] was inactive. In addition, the AC50 was 16.5 µM (active) in test [2] and 18.2 µM (active) in test [5].

As for `COCCOCCOC`, the result in test [2], in test [4] and in test [5] was inactive.

As for `COc1cc(/C=C/C(=O)CC(=O)/C=C/c2ccc(O)c(OC)c2)ccc1O`, the AC50 is 27 µM (active) in test [1], 23.2 µM (active) in test [2] and 25.9 µM (active) in test [5]. Moreover, the outcome in test [4] was inactive.

Consider `Clc1cc(Cl)c(Cl)cc1Cl`, for which the compound was classed as inactive in test [1] and in test [2].

In the case of `COc1ccc2c(c1)c(CC(=O)O)c(C)n2C(=O)c1ccc(Cl)cc1`, the figures for the concentration at half-maximal activity (AC50) in test [1], in test [2] and in test [5] were 37 µM (active), 25.4 µM (active) and 34.1 µM (active), respectively.
